One assay concerns PIK3C3. The arrangement: species or system human, MV4-11 + K-562 + COLO205 + SK-N-BE2 + OVCAR-8. Conditions: read-out: apparent Kd; compound concentrations:100 nM and 1000 nM (sheet 'Samples'); n = 1.
Regarding `O=c1cc(N2CCOCC2)nc2n(Cc3ccc(F)c(Cl)c3)ccn12` [GSK2297099A], the potency estimated from few doses was 912 nM. In the case of `Cc1nn2c(=O)cc(N3CCOCC3)nc2n1Cc1cccc(Cl)c1Cl` [GSK2342769A], the potency estimated from few doses was 8.1 nM. As to `O=c1cc(N2CCOCC2)nc2n(Cc3cccc(Cl)c3)ccn12` [GSK2296823A], the potency estimated from few doses is 667 nM.

The next assay deals with PIK3CB. The arrangement: species or system human, MV4-11 + K-562 + COLO205 + SK-N-BE2 + OVCAR-8. Particulars: read-out: apparent Kd; compound concentrations:100 nM and 1000 nM (sheet 'Samples'); n = 1.
Consider `C[C@H]1CC[C@@H](C(=O)Nc2ccccc2)CN1c1cc(-c2ccc3c(N)n[nH]c3c2)nc(N)n1` [GSK2283293_KCGS], for which the potency estimated from few doses is 1130 nM. Same read-out and setting: with `O=c1cc(N2CCOCC2)nc2n(Cc3cccc(Cl)c3)ccn12` [GSK2296823A] the figure was 30.5 nM; with `Cc1c(Cn2c(C)nn3c(=O)cc(N4CCO[C@H](C)C4)nc23)cccc1C(F)(F)F` [GSK2373690A], 6.1 nM; with `O=C(O)C(F)(F)F.[2H]C([2H])(c1cccc(C(F)(F)F)c1C)n1c(SC)nn2c(=O)cc(N3CCOCC3)nc12` [GSK2363608B], 8.69 nM.

For the next assay, the system named is PIK3CD. Also noted: species or system human, MV4-11 + K-562 + COLO205 + SK-N-BE2 + OVCAR-8. Conditions: read-out: apparent Kd; compound concentrations: 100 nM and 1000 nM (sheet 'Samples'), CATDS: 1; n = 1.
Turning to `CCCCCc1nc2c(N)ncnc2n1CCCCC` [SKF-97255], the potency estimated from few doses was 152 nM. With `COc1ccc(Nc2nccc(N3CCC(NC(=O)c4cccc(NC(C)=O)c4)C3)n2)cc1` (centres unmarked) [GSK1379732A], the potency estimated from few doses was 141 nM. As to `CC(C)N1CCN(Cc2cnc(-c3cc(-c4cccc5[nH]ccc45)cc4[nH]ncc34)o2)CC1` [GSK2269557], the potency estimated from few doses is 1.45 nM.

The assay is the same for the next values; noted with them: read-out: apparent Kd; compound concentrations:100 nM and 1000 nM (sheet 'Samples'); n = 1.
For the compound `O=C(NCCNc1ccnc(NCc2ccc(F)cc2)n1)c1cc2ccccc2s1` [GSK1379944A], the potency estimated from few doses is 200 nM.

For the compound `O=c1cc(N2CCOCC2)nc2n(Cc3ccc(F)c(Cl)c3)ccn12` [GSK2297099A], the potency estimated from few doses was 150 nM. The same measure, in the same setting: as for `CN(C1=C(c2ccccc2)C(=O)NC1=O)c1ccccc1` [SB-334860], the figure is 175 nM. For the compound `Cc1cccc(-c2nc(Nc3ccc4c(cnn4C)c3)c3ccccc3n2)n1` [GW876731X], the potency estimated from few doses is 158 nM. Still for that read-out and setting: with `Cc1nn2c(=O)cc(N3CCOCC3)nc2n1Cc1cccc(Cl)c1Cl` [GSK2342769A] the figure was 87.6 nM; with `C[C@H]1CC[C@@H](C(=O)Nc2ccccc2)CN1c1cc(-c2ccc3c(N)n[nH]c3c2)nc(N)n1` [GSK2283293_KCGS], 168 nM; with `O=C(O)C(F)(F)F.[2H]C([2H])(c1cccc(C(F)(F)F)c1C)n1c(SC)nn2c(=O)cc(N3CCOCC3)nc12` [GSK2363608B], 146 nM.

Values taken from publication PMC11062922 (Nature Chemical Biology, 2023).
